These results are taken from the supplement of paper PMC11732987, “Enantioselective OTUD7B fragment discovery through chemoproteomics screening and high-throughput optimisation” (Communications Chemistry, 2025).

Values without a mark were called inactive.

What all share (assay): log2 ratio of Biotin-Ahx-Ub-VS probe labelling (fragment/DMSO); higher = less target engagement (more negative = stronger competition), active = hit call of the paper (q ≤ 0.05, log2 ratio ≤ -1)
Holding throughout (conditions): compound concentration: 200 uM; treatment time: 3 h

One test has as its target T1, OTUD6B (UniProt Q8N6M0).
T1 sequence (whole entry): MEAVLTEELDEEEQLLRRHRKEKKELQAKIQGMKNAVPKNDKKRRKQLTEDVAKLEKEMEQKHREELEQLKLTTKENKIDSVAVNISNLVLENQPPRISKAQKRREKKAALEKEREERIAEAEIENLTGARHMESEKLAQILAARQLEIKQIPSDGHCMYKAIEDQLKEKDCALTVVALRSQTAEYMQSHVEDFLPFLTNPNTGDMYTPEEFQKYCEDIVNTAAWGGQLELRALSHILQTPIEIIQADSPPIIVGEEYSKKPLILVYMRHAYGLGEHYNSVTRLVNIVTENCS
A digest of the protocol: (§1)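 Global-median-normalised Spectronaut label-free quantities were compared by unpaired t-test, and values are average log2 ratios of fragment over vehicle. Only proteins with ≥2 unique peptides were used. HEK293T lysate (495 µg per sample) was treated in triplicate with fragment at 200 µM or vehicle for 3 h and then with Biotin-Ahx-Ub-VS at 0.5 µM final for 1 h. Labelled DUBs were then NeutrAvidin-enriched, digested with LysC and trypsin, and run by diaPASEF LC-MS/MS.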

Another test has as its target T2, OTUD7B (UniProt Q6GQQ9).
T2 sequence (whole entry): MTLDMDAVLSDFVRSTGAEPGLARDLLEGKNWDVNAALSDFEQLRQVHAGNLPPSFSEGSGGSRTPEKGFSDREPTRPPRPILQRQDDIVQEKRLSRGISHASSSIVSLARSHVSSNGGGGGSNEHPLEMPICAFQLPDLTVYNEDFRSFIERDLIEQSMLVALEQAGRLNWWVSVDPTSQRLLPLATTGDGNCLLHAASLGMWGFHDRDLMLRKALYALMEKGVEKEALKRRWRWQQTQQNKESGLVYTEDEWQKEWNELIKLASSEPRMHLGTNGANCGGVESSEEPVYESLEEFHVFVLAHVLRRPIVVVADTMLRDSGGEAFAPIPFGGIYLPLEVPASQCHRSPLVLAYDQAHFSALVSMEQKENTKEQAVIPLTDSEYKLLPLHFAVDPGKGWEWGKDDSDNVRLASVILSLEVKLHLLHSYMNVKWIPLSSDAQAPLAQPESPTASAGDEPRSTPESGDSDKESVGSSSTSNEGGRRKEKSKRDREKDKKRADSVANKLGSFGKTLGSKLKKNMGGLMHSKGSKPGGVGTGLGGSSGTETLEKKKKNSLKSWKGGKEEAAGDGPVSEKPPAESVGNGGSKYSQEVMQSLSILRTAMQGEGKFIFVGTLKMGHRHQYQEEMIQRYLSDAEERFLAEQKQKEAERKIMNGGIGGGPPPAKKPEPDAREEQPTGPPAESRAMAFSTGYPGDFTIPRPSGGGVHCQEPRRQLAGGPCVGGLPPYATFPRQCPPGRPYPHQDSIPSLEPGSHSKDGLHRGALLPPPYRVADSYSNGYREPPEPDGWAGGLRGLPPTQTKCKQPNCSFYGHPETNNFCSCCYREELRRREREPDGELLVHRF
A digest of the protocol: as §1

The next test concerns the target PRPF8 (UniProt Q6P2Q9). In outline:
as §1

Another test addresses T3, PSMD7 (UniProt P51665).
T3 sequence (whole entry): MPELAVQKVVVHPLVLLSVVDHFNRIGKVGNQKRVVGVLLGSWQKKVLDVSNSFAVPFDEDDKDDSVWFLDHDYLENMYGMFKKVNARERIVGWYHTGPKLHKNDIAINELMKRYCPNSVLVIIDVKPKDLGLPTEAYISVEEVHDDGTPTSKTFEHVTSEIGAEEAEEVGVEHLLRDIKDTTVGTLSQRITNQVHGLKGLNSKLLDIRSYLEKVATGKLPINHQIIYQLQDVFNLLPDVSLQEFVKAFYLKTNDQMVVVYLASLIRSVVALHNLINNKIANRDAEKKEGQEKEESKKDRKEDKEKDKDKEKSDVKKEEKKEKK
In outline:
as §1

The next test deals with UCHL1 (UniProt P09936). In outline:
as §1

In the next test the target is T4, UCHL3 (UniProt P15374).
T4 sequence (whole entry): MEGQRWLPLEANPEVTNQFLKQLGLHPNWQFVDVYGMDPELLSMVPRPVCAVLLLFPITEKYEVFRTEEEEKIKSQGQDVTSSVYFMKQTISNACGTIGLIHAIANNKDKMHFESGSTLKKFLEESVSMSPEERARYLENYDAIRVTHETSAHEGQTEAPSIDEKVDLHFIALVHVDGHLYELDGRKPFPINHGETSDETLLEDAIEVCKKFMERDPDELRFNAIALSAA
A digest of the protocol:
as §1

A further test deals with T5, UCHL5 (UniProt Q9Y5K5).
T5 sequence (whole entry): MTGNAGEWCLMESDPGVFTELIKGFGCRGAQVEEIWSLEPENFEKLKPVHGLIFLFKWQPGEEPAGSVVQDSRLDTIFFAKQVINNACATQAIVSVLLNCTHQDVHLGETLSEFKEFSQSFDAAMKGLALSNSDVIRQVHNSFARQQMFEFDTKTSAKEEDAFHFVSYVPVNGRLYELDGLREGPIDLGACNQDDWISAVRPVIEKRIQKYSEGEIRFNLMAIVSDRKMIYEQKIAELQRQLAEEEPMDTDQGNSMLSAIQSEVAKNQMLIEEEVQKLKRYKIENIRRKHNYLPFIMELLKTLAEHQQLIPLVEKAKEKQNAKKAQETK
A digest of the protocol:
as §1

The target in a further test is USP10 (UniProt Q14694). A digest of the protocol: as §1
USP10, sequence (Q14694 whole entry): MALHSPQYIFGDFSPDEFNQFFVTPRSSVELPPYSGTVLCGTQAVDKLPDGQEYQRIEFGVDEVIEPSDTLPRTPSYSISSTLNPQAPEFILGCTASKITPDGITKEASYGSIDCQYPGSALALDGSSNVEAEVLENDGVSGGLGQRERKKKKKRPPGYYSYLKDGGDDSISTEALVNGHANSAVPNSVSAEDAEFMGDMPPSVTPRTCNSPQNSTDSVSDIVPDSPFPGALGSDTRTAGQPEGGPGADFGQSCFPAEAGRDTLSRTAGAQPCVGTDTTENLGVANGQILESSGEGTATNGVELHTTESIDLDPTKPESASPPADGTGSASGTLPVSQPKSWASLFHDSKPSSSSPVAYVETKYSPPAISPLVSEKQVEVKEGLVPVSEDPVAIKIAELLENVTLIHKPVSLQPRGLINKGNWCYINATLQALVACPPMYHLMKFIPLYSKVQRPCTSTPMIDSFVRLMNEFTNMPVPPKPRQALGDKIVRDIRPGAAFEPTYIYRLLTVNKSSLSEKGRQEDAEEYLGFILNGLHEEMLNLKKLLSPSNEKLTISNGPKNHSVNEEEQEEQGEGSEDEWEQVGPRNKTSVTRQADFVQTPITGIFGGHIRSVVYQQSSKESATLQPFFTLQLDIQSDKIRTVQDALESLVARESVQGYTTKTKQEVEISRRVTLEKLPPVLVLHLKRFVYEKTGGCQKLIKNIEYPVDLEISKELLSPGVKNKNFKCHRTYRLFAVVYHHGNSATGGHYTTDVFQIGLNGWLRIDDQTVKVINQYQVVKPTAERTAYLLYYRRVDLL
Another test addresses T6, USP15 (UniProt Q9Y4E8).
T6 sequence (whole entry): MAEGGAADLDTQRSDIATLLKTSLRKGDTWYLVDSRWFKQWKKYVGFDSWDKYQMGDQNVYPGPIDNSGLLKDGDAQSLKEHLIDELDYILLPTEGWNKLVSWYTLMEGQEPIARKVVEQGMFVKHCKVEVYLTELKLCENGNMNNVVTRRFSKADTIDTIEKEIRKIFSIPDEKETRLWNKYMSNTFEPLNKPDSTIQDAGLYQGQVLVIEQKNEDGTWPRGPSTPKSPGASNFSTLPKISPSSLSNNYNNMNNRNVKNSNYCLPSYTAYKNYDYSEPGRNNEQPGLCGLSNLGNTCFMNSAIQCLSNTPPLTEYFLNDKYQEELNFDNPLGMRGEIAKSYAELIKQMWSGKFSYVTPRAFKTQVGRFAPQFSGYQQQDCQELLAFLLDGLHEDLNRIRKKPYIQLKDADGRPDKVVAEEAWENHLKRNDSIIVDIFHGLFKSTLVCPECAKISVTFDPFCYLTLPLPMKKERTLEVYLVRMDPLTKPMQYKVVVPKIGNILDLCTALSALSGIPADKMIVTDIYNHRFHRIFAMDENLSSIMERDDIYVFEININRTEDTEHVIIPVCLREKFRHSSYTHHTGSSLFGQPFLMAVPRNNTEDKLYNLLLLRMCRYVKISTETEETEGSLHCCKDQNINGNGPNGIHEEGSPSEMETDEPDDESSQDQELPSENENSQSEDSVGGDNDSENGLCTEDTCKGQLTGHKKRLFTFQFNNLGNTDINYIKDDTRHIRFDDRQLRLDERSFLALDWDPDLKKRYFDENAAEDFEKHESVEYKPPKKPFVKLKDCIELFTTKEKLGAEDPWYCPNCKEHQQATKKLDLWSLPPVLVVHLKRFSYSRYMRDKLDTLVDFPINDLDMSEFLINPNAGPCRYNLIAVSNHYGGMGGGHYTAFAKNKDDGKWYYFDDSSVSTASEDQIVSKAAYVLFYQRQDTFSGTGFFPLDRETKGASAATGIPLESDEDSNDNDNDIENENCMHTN
A digest of the protocol:
as §1

UCHL1, sequence (P09936 whole entry, looked up): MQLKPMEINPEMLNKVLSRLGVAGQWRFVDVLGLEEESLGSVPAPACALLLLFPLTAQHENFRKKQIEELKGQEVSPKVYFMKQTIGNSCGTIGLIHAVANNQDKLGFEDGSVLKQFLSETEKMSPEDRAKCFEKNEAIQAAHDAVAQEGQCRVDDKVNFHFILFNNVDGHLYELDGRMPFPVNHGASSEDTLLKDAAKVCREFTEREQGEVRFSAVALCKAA

For the compound `O=C(CCl)NCC1(c2ccccc2)CC1`, the “log2 ratio of Biotin-Ahx-Ub-VS probe labelling” value in the test with OTUD6B was -0.042; with OTUD7B it was -0.82; with PRPF8, -0.155; in the test with PSMD7 it was -0.151; in the test with UCHL1, -1.22 (active); in the test with UCHL3 it was 0.255. The “log2 ratio of Biotin-Ahx-Ub-VS probe labelling” value with UCHL5 was -0.245; with USP10, 0.00549; with USP15, -0.107.
